Only some compounds are listed: those with a hit (about 11% of all), similar ones and a draw of the others.
BAZ2B block: blocks human BAZ2B; Potency, µM (titrated, usually from 114 µM), inactives show at the highest dose activity change, negative = inhibition, usual class: inhibitors; 360,000 compounds, 4.4% hits; AlphaScreen BAZ2B-H3K14Ac peptide displacement; Q9UIF8; also: % is scaled to controls: 0 for no effect and ±100 for the full control effect; nearly all actives have a fitted effect of over 60% in size
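AlphaScreen displacement: compounds (up to 110uM) incubated 30 min at room temperature with a preformed 50 nM BAZ2B/50 nM biotinylated H3K14Ac peptide complex in PBS pH 7.4 with Tween-20. Donor and acceptor beads at 10 ug/mL final added, 20 min light-protected before reading.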
HP1b chromo inh: inhibitors of HP1-beta chromodomain binding to methylated histone tails. 390,000 compounds, 0.56% hits. P83916. AlphaScreen HP1-beta / biotin-H3K9me3 peptide binding. Potency, µM (series often up to 114 µM), without a hit: at the highest dose activity change, negative = inhibition, usual class: inhibitors. AID 540317; also: nearly all actives have a fitted effect of over 70% in size
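AlphaScreen: HP1-beta (50 nM) preformed 30 min with biotin-H3(1-18)K9me3 peptide (50 nM) in PBS pH 7.4, 0.01% Tween-20. Compound added for 30 min at RT, then streptavidin donor/nickel chelate acceptor beads (10 ug/mL) for 30 min.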
JMJD2A Tudor inh: blocks the human JMJD2A Tudor domain; AlphaScreen JMJD2A-Tudor / H3K4me3 peptide binding; Potency, µM (titrated, usually from 114 µM), for the others: at the highest dose activity change, negative = inhibition, actives largely listed as inhibitors; 390,000 compounds, 4.4% hits; AID 504339; also: % is scaled to controls: 0 for no effect and ±100 for the full control effect; nearly all actives have a fitted effect of over 50% in size
Target sequence (O75164 whole entry, looked up, the tested form may be a part): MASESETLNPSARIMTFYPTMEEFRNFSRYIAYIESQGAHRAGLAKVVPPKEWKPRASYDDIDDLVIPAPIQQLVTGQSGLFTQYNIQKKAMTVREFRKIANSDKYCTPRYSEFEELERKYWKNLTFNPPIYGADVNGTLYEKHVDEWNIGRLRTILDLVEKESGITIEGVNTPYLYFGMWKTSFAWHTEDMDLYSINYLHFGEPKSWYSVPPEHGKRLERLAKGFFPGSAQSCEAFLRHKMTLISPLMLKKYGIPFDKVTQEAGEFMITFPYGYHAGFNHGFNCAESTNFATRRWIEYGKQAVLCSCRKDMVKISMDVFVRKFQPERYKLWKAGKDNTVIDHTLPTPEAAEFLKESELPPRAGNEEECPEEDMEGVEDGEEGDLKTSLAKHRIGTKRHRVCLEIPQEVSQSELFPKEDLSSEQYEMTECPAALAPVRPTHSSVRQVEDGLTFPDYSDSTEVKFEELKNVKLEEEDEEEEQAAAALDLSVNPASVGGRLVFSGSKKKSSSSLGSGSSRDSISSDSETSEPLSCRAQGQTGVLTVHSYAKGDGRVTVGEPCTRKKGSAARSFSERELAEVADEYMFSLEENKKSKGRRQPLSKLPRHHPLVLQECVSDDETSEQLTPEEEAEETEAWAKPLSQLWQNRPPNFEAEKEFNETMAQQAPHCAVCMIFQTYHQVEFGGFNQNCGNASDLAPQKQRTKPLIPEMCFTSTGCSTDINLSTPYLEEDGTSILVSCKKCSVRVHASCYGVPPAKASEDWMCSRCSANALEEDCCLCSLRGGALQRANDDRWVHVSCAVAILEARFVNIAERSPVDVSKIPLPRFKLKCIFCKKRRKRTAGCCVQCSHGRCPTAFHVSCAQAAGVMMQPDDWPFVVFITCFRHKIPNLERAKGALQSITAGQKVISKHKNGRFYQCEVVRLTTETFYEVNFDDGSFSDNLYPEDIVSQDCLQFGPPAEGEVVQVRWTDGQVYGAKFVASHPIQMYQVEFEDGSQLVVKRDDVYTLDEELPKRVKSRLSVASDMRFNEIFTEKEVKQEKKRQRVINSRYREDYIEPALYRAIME
G9a block: G9a (human) methyltransferase inhibition; 350,000 compounds, 8.8% hits; AID 504332; Q96KQ7; G9a H3K9 monomethylation, AlphaScreen, 2 h; Potency, µM (series often up to 102 µM), without a hit: top-dose activity, negative = inhibition, most hits filed as inhibitors; also: % is scaled to controls: 0 for no effect and ±100 for the full control effect; nearly all actives have a fitted effect of over 75% in size
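Readings reflect AlphaScreen signal from monomethyl-H3K9 antibody detection. HMT at 20 nM; substrate b-H3K9 500 nM; cofactor SAM 20 uM; 2 h RT reaction; compounds tested as titrations in qHTS with 15 min preincubation.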
L3MBTL1 inh: L3MBTL1 (human) inhibition. Potency, µM (series often up to 57.1 µM), for the others: top-dose activity, negative = inhibition, most hits filed as inhibitors. AID 485360. 230,000 compounds, 0.66% hits. Q9Y468. AlphaScreen L3MBTL1–H3K9me1 peptide binding; also: % is scaled to controls: 0 for no effect and ±100 for the full control effect; nearly all actives have a fitted effect of over 60% in size
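AlphaScreen proximity signal between nickel-chelate acceptor and streptavidin donor beads (final 10 ug/mL) reports binding of 50 nM L3MBTL1 to 75 nM biotin-H3 K9me1 peptide; complex incubated with compounds 30 min at room temperature; cefsulodin titration as control.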
Active calls of the source: *; u = inconclusive; x = no result given; [ ] = remark or other dose. Calls follow the shape of the dose curve; as a rule, active = well fitted inhibition curve with a large enough effect; inconclusive = small, poorly fitted or top-dose-only effect; inactive = no such curve, though single readings can be large or run the other way. Potency is read from the fitted curve at half-maximal effect.

SMILES	BAZ2B block	HP1b chromo inh	JMJD2A Tudor inh	G9a block	L3MBTL1 inh
NC(=O)c1c(NC(=O)C2CCCO2)sc2c1CCCC2 (centres undefined)	-29%	u	u	3.2µM*	-4%
Cc1ccccc1OCCN1CCCC1	50µM*	u	20µM*	x	x
Cc1ccc(C(=O)c2nc3c(n2O)CCCC3)cc1	5%	-2%	35µM*	u	x
Cc1ccc(OCC(=O)Nc2nonc2-c2ccc(C)c(C)c2)cc1C	-9%	39%	u	-40%[59 µM]	x
O=C(c1cccc(Cl)c1)N1c2nc(-c3ccco3)nn2C2(CCCCC2)[C@@H]2CCCC[C@@H]21	-15%	-5%	-21%	-7%[59 µM]	x
COc1cccc(/C=N/NC(=O)C(=O)N/N=C/c2cccc(OC)c2O)c1O	50µM*	37%	100µM*	5%	u
Cc1cccc(N2CCN(S(=O)(=O)c3ccc(-c4coc(C)n4)cc3)CC2C)c1 (centres undefined)	u	-1%	-26%	25µM*	x
COCCn1c(=O)c(-c2ccccc2)nc2cnc(Nc3cccc(OC)c3)nc21	x	x	x	-4%[0.501 µM]	x
CCN1/C(=C/C=C/C=C/C=C/c2sc3ccccc3[n+]2CC)Sc2ccccc21	40µM*	u	20µM*	22µM*	x
C/C(=N\Nc1nc2ccccc2[nH]1)c1ccc2c(c1)OCCO2	32µM*	u	50µM*	u	x
CCCCOc1ccc(C(=O)N2CCN(CCc3ccncc3)CC2)cc1	u	42%	-16%	-4%[59 µM]	x
CCCCN(CC)C(=O)CCCn1c(=O)c2cccn2c2ccccc21	u	12%	-17%	-26%[59 µM]	x
O=[S+]([O-])(NC[C@H]1CCC[C@H](CN[S+](=O)([O-])c2c(F)cccc2F)C1)c1ccc2c(c1)OCCO2	x	x	-14%	x	x
Oc1ccc(Cl)cc1Nc1nc(NCC2CCCO2)c2ccccc2n1 (centres undefined)	x	25%	-22%	x	x
CC(=O)N1CCN(CC(=O)Nc2ccc(C)c(S(=O)(=O)N(C)C)c2)CC1	79µM*	u	5.6µM*	4.5µM*	0%
CCOC(=O)c1c(C)[nH]c(C)c1S(=O)(=O)N1CCCC(C(=O)Nc2ccc(C)c(N(C)C)c2)C1 (centres undefined)	u	10%	-31%	-33%[59 µM]	x
CCC(=O)Nc1ccc(C(=O)CSc2nc3ccccc3[nH]2)cc1	-9%	35%	6%	u	-1%
CC(C)(C)C1CCC(=NNC(=O)C(=O)NC2CCCCC2)CC1 (centres undefined)	-34%	15%	79µM*	u	-7%
CCN(CC)c1ccc(NC(=O)CCS(=O)(=O)c2cccc3nsnc23)c(C)c1	u	u	56µM*	40µM*	-7%
CCN1CCN(c2oc(/C=C/c3ccc(OC)c(OC)c3)nc2C#N)CC1	-15%	44%	13%	-8%[59 µM]	x
O=C(NCCn1ccc2ccccc21)c1ccc(Cl)cc1	9%	15%	-2%	-4%[59 µM]	x
CCOC(=O)c1c(C)[nH]c(C)c1S(=O)(=O)N1CCC(C(=O)NCc2ccc(OC)cc2)CC1	3%	3%	89µM*	-2%[59 µM]	x
CCOc1cccc2oc(-c3ccccc3Cl)cc(=O)c12	x	x	x	19%	x
NS(=O)(=O)c1ccc2c(c1)C1C=CCC1C(C1CC=CCC1)N2 (centres undefined)	50µM*	-20%	u	u	x
CCCn1c(SCC(=O)NC2CCCCC2)nnc1-c1ccccn1	u	43%	10%	-3%	-3%
COc1ccc(Nc2nnc(-c3ccncc3)s2)cc1Cl	-14%	164%	-13%	8.9µM*	x
O=C1CC(NCC2CCCO2)C(=O)N1c1ccc(Cl)cc1 (centres undefined)	-14%	24%	-14%	45µM*	-2%
CC1Cc2cc(S(=O)(=O)NCc3ccccc3Cl)ccc2N1C(=O)C1CCC1 (centres undefined)	2%	31%	-17%	-1%[59 µM]	x
CCOC(=O)c1sc(NC(=O)c2cc(-c3ccc(F)cc3)on2)c(C(=O)OCC)c1C	4%	56%	-2%	4%[59 µM]	x
CCN(CC)c1ccc(C(=O)NCc2ccc3c(c2)CCN3C(=O)c2ccc(F)cc2)cc1	-19%	29%	-19%	-29%[59 µM]	x
